Screening results deposited in PubChem by National Center for Advancing Translational Sciences (NCATS).
Sampled rows, rich in hits. Any-hit rate of the full collection: about 5.2%.
Sfp inh – Sfp phosphopantetheinyl transferase inhibition; Potency, µM, actives largely listed as inhibitors; AID 1490; Biochemical Sfp PPTase activity, qHTS; actives 3.5% (n = 310,000); Q9F4F7;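 also: the enzyme is Sfp with the accession as filed and its product quenches rhodamine fluorescence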
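Buffer: 50 mM Hepes-Na pH 7.6, 10 mM MgCl2, 0.01% Nonidet P-40, 0.01% BSA. Enzyme 15 nM, pre-exposed to compound 15 min; substrates then added and fluorescence change tracked over 30 min.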
Coupling enz – inhibits coupling enzyme system, counter-screen for aldolase hits; coupling enzyme system counterscreen, AmpLite Red fluorescence; activity change, negative = inhibition, % at 58.2 µM, hits read low; AID 2472; actives 0.67% (n = 290,000); in the data active = activity change below about -30%
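Counterscreen lacking aldolase: glyceraldehyde-3-phosphate coupling-enzyme reagent preincubated 10 min at RT with compound (at 57.5 uM final), then substrate/coupling system with AmpLite Red added; fluorescence read at 525/598 nm after 20 min RT.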
Tau fibril FP – tau fibrillization inhibition (FP) | K18 P301L tau heparin fibrillization, Alexa594 FP, 6 h | Potency, µM (top dose mostly 57.7 µM), actives largely listed as inhibitors | actives 0.39% (n = 280,000) | AID 1468; also: nearly all actives have a fitted effect of over 55% in size
Target sequence (P10636 561-689 P618L limits assumed): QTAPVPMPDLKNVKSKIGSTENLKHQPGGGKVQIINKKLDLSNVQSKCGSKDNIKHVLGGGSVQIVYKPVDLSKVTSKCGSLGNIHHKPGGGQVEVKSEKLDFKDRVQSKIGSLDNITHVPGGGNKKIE
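Quantitative HTS format: compounds meet 15 uM recombinant K18 P301L tau and Alexa 594-tau tracer in 100 mM sodium acetate pH 7; 20 uM heparin triggers fibrillization at 37 C over 6 hr; FP gives the signal.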
Tau fluor counter – counter-screen for tau fibril formation inhibitors | tau K18 P301L Alexa594 fluorescence, heparin fibrillization | Potency, µM (doses to about 57.7 µM) | actives 0.93% (n = 280,000); also: nearly all actives have a fitted effect of over 55% in size
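Human K18 P301L tau (15 uM unlabeled plus 0.24 uM Alexa 594-labeled, final) in 100 mM sodium acetate pH 7 was mixed with compound and 20 uM heparin and incubated 6 hr at 37 C.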
Tau ThT inhib – tau fibrillization inhibition (ThT binding); AID 1460; Potency, µM (top dose mostly 57.4 µM), usual class: inhibitors; recombinant tau K18 P301L, heparin-induced fibrillization, ThT fluorescence; actives 2.1% (n = 270,000); P10636; also: nearly all actives have a fitted effect of over 55% in size
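Fibril formation assay: tau K18 P301L at 15 uM with trace Alexa 594 label, heparin inducer 20 uM, pH 7 sodium acetate buffer, 37 C for 6 hr; endpoint ThT signal.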
Hits are given with their value; . = inactive; ? = inconclusive; / = no result given; [ ] = dose if it differs, or a comment. Unless noted, calls follow the shape of the dose curve; as a rule, active = well fitted curve in the direction sought with a large enough effect; inconclusive = small, poorly fitted or top-dose-only effect, or another doubt; inactive = no such curve, though single readings can be large; an effect the other way counts as inactive or inconclusive.

SMILES	Sfp inh	Coupling enz	Tau fibril FP	Tau fluor counter	Tau ThT inhib
O=C(CCCCCn1c(=O)c2sccc2n(CC(=O)Nc2cccc(Cl)c2)c1=O)NCc1ccc2c(c1)OCO2	/	/	?	?	.
O=C(CSc1ccc(-c2ccco2)nn1)Nc1ccc(F)cc1F	50µM	/	/	/	/
CSCC[C@H](NC(=O)[C@@H]1CCCN1C(=O)[C@H](CCCN=C(N)N)NC(=O)[C@H](CC(C)C)NC(=O)[C@@H]1CCCN1C(=O)[C@@H](NC(=O)[C@@H](N)CCC(N)=O)C(C)C)C(=O)N[C@H](C(=O)N[C@@H](Cc1ccc(O)cc1)C(=O)N[C@@H](CCCCN)C(=O)O)[C@@H](C)O	.	.	/	/	/
Cc1ccc(-n2ncc3c(Nc4ccc5c(c4)OCCO5)ncnc32)cc1Cl	/	/	.	?	?
COc1ccc(C(=O)CN2CCN(S(=O)(=O)c3ccc(C(C)C)cc3)CC2)cc1	/	/	.	.	.
Cc1cc(N)c2cc(NC(=O)/C=C/c3ccccc3Cl)ccc2n1	25.1µM	.	?	.	?
CN(CCCNC(=O)c1cc2c(=O)n(C)c3ccccc3c2s1)Cc1ccccc1	/	/	.	.	.
C/C(=N\Nc1ncc(Cl)cc1Cl)c1ccc(C#N)cc1	.	.	.	.	?
CN(C)Cc1nc2c([nH]1)c(=O)n(C)c(=O)n2C	56.2µM	.	.	.	.
COC(=O)C/C=C\[C@@H](C)[C@@H](CO)NS(=O)(=O)c1ccc(C)cc1	.	.	.[11.6 µM]	.[11.6 µM]	.[11.5 µM]
COc1ccccc1C(=O)Nc1nnc(SCc2cc(=O)c3cc(Cl)ccc3[nH]2)s1	/	/	?	.	.
Cc1cc[n+](C2=C([O-])c3ccccc3C(=O)/C2=N\S(=O)(=O)c2cccs2)cc1C	.	-63	.	.	?
N#Cc1cccc(NC(=O)N2CC[C@@]3(CCCN(C(=O)c4ccncc4)C3)C2)c1	.	.	/	/	/
NS(=O)(=O)c1ccc(N/N=C/c2cn(-c3ccccc3)nc2-c2cccs2)c([N+](=O)[O-])c1	.	.	.	?	2.5µM
CCc1cccc(-n2nnc(-c3nsc(NC(=O)c4cccc(OC)c4)n3)c2C)c1	/	/	.	.	.
Cc1ccc(NC(=O)c2ccc(Cl)c(N3C(=O)C=CC3=O)c2)cc1	2.8µM	.	.	.	.
COC(=O)c1ccc(C2/C(=C(\O)c3ccc4c(c3)OCCO4)C(=O)C(=O)N2c2nnc(C)s2)cc1 (centres undefined)	.	.	/	/	/
COc1ccccc1CNC(=O)COc1cc(=O)n(C)c2ccccc12	/	/	.	.	.
COc1cccc(CNC(=O)c2ccc(-c3nc(CS(=O)(=O)c4ccccc4)c(C)o3)cc2)c1	/	/	.	.	.
COc1cccc(OCCn2cc(/C=N/NC(=O)c3ccncc3)c3ccccc32)c1	.	.	.	14µM[quencher]	?
O=C1Nc2ccccc2N=C(c2ccccc2)C1Br (centres undefined)	44.7µM	.	?	.	?
Cc1ccc(S(=O)(=O)N2CCCC2C(=O)N(C)Cc2cccs2)cc1 (centres undefined)	.	.	.	.	.
CCn1ccc(C(=O)NC2C(=O)N3C(C(=O)O)=C(C)CSC23)n1 (centres undefined)	32µM	.	.	.	.
COc1ccc(N(Cc2cccs2)C(=O)COc2cc(C)c(Cl)c(C)c2)cc1	/	/	.	.	.
COc1ccc(Nc2ncnc3sc(-c4ccccc4)cc23)cc1OC	.	.	?	14.1µM[quencher]	?
SMILES	Sfp inh	Coupling enz	Tau fibril FP	Tau fluor counter	Tau ThT inhib
O=C(COCc1cc(-c2ccc3c(c2)OCO3)on1)Nc1cccc(O)c1	/	/	.	.	?
CCN1/C(=C/C=C/c2sc3ccccc3[n+]2CC)Sc2ccccc21	79µM	/	/	/	/
Cc1ccc(-c2cc(C(=O)Nc3ccccc3C)c3ccccc3n2)o1	8.9µM	.	.	.	.
O=[N+]([O-])c1ccccc1-c1cc(-c2cc(Cl)ccc2O)n[nH]1	.	.	?	14µM[quencher]	?
CC12CN3CC(C)(CN(C1)C3c1ccc3ccccc3c1O)C2=O (centres undefined)	.	-48	.	.	?
Cc1ccc(NC(=S)Nc2ccc3cn[nH]c3c2)cc1	.	.	?	.	?
COCCNC(=S)Nc1cc(OC)c(OC)cc1C#N	79.4µM	.	.	.	.
Cc1cccc(N2CCN(C(=O)CCS(=O)(=O)c3ccc4c(c3)CC(=O)N4C)CC2C)c1 (centres undefined)	/	/	.	.	?
CSc1nncc(/C(C)=N\Nc2ccccc2C)n1	.	.	.	.	0.89µM
CCOc1ccc(OCC)c(NC(=O)c2csc3c2CCCC3)c1	/	/	.	.	.
COc1ccc(CC(=O)N/N=C/c2cccn2-c2ccc([N+](=O)[O-])cc2)cc1OC	56µM	.	.	.	.
COc1ccccc1-c1nccc(NCc2cnc(C)cn2)n1	50µM	.	.	.	.
Cc1cc(N2CCCC2)nc2ccc(NC(=S)NCCCOC(C)C)cc12	.	.	.	.	.
COc1ccc(CNc2oc(-c3cccc4ccccc34)nc2C#N)cc1	.	.	.	8.9µM[quencher]	.
CCCCS(=O)(=O)c1sc2nc(C)cc(C)c2c1N	.	.	.	.	.
COc1ccccc1C(=O)NC1CCCCCCC1	.	.	.	.	.
O=C(c1csnn1)N1CCC2(CC1)CCN(c1ccncc1)CC2	.	.	/	/	/
